In PubChem BioAssay (NCI) one finds growth data, which are given here for 8 compounds.

Among the test systems are NCI-H226 lung; NCI-H322M lung; HOP-62 NSCLC; NCI-H460 lung; NCI-H522 lung; A549/ATCC NSCLC; 786-0 renal; COLO 205 colon; DU-145 prostate; K-562 leukemia; MALME-3M melanoma; MDA-MB-231 breast; RXF 393 renal; SF-268 CNS; SF-295 CNS; SF-539 CNS; UACC-257 melanoma; M14 melanoma; HCT-15 colon; HOP-92 NSCLC.
Test in all cases: NCI-60 one-dose screen, 48 h (100 = growth as untreated, 0 = no growth, -100 = all killed)
Details in all cases: 10 µM unless noted

About 83,000 compounds went through this panel and 20% of them were active in at least one assay; those are over-represented in the sample as a whole.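 How to read the values: 0–100, growth inhibition (40 = 60% inhibited); 0, no net growth; -100 to 0, cell death (-40 = 40% of starting cells died; -100 = all dead).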 Unmarked numbers belong to inactive results. Activity calls are given as the source filed them. Rule for the calls: active = growth percent below 10; inactive = the rest.

Take `CCN1CCN(/C(=N\c2sc(-c3ccccc3)nc2-c2ccccc2)c2ccccc2)CC1`: the growth with NCI-H226 lung is 56.2%; with NCI-H322M lung, 91.8%; in the assay with HOP-62 NSCLC it was 95.4%; in the assay on NCI-H460 lung, 72.1%; in the assay with NCI-H522 lung, 71.6%; with A549/ATCC NSCLC, 80.2%. Further, the growth is 51.2% in the assay on 786-0 renal; 84.5% with COLO 205 colon; 93.7% in the assay on DU-145 prostate; 32.8% in the assay with K-562 leukemia; 108% in the assay with MALME-3M melanoma; 79.9% in the assay with MDA-MB-231 breast. For the same compound, the growth with RXF 393 renal was 72.1%; in the assay with SF-268 CNS, 89.2%; with SF-295 CNS, 111%; in the assay on SF-539 CNS, 87.8%; in the assay on UACC-257 melanoma it was 80.4%; in the assay on M14 melanoma, 81.1%. Moreover, the growth in the assay on HCT-15 colon is 38.1%.

`Nc1cc(-c2c[nH]c3ccc(Cl)cc23)nc2cc(-c3c[nH]c4ccc(Cl)cc34)nn12`: the growth in the assay on NCI-H226 lung is 71.3%; with NCI-H322M lung, 56.8%; in the assay on HOP-62 NSCLC, 85.7%; in the assay on NCI-H460 lung, 12.1%; in the assay with HOP-92 NSCLC it was 28.9%; in the assay on A549/ATCC NSCLC, 44.2%. Besides, the growth is 60.5% in the assay with 786-0 renal; 93.2% in the assay with COLO 205 colon; 53.4% with DU-145 prostate; 4.93% (active) in the assay with K-562 leukemia; 90.6% in the assay on MALME-3M melanoma; 49.3% in the assay with MDA-MB-231 breast. In addition, the growth in the assay with RXF 393 renal was 75%; with SF-268 CNS it was 54%; in the assay with SF-295 CNS, 33.6%; in the assay on SF-539 CNS, 65.5%; in the assay on UACC-257 melanoma it was 83.9%; with M14 melanoma, 48.6%. In addition, the growth in the assay on HCT-15 colon is 11.1%.

For `C/C(=C(/c1ccc(Cl)cc1)c1ccc(OCCN)cc1)c1ccc(C)cc1`, the growth was 112% in the assay on NCI-H226 lung; 103% in the assay on HOP-62 NSCLC; 100% with NCI-H460 lung; 87.2% with HOP-92 NSCLC; 99.4% in the assay on NCI-H522 lung; 97.7% in the assay with A549/ATCC NSCLC. For the same compound, the growth in the assay on 786-0 renal was 102%; with COLO 205 colon, 114%; in the assay on DU-145 prostate it was 106%; in the assay on K-562 leukemia, 90.8%; with MALME-3M melanoma it was 101%; in the assay on MDA-MB-231 breast it was 94.4%. Also, the growth with RXF 393 renal was 112%; in the assay with SF-268 CNS, 100%; in the assay on SF-295 CNS, 98.7%; in the assay on SF-539 CNS it was 93.8%; in the assay on UACC-257 melanoma, 104%; in the assay on M14 melanoma it was 102%. Moreover, in the assay with HCT-15 colon, the growth was 101%.

Consider `Cc1sc2c(c1C)c(=O)nc1c(-c3nc(-c4ccc(F)cc4)no3)n[nH]n12`, for which the growth with NCI-H226 lung was 93.1%; in the assay on HOP-62 NSCLC, 91.8%; in the assay with NCI-H460 lung it was 107%; with HOP-92 NSCLC, 91.2%; in the assay on NCI-H522 lung, 100%; in the assay with A549/ATCC NSCLC, 106%. Besides, the growth with 786-0 renal was 99.4%; in the assay with COLO 205 colon it was 119%; in the assay with DU-145 prostate it was 109%; in the assay on K-562 leukemia it was 103%; in the assay with MALME-3M melanoma it was 96.6%; in the assay on MDA-MB-231 breast, 95.5%. Moreover, the growth with RXF 393 renal is 120%; in the assay with SF-268 CNS, 103%; in the assay with SF-295 CNS, 98.4%; in the assay on SF-539 CNS, 93.7%; with UACC-257 melanoma, 105%; with M14 melanoma, 107%. Moreover, in the assay with HCT-15 colon, the growth was 92.5%.

For `CCN1C(=S)N(CC)C2C1NN=C1SC(c3ccccc3)=CC(=O)N12` (stereo not given), the growth in the assay with NCI-H226 lung is 101%; with HOP-62 NSCLC it was 100%; with NCI-H460 lung, 117%; with HOP-92 NSCLC, 103%; in the assay with NCI-H522 lung, 94.5%; in the assay with A549/ATCC NSCLC it was 101%. In addition, the growth is 104% in the assay on 786-0 renal; 115% with COLO 205 colon; 117% in the assay on DU-145 prostate; 57.1% in the assay with K-562 leukemia; 105% in the assay on MALME-3M melanoma; 94% in the assay with MDA-MB-231 breast. Moreover, the growth in the assay on RXF 393 renal was 89%; with SF-268 CNS it was 115%; in the assay with SF-295 CNS, 106%; in the assay on SF-539 CNS, 98%; in the assay with UACC-257 melanoma, 103%; in the assay with M14 melanoma it was 106%. The growth in the assay on HCT-15 colon was 78.2%.

Consider `COc1cc(/C=C/C(=O)c2ccc(C)cc2)ccc1Oc1nc(NCCO)nc(N2CCOCC2)n1`, for which the growth in the assay with NCI-H226 lung is 52%; in the assay on HOP-62 NSCLC, 104%; with NCI-H460 lung, 69.2%; with HOP-92 NSCLC, 63.6%; with A549/ATCC NSCLC, 97%; in the assay on 786-0 renal, -50.7% (active). Further, the growth with COLO 205 colon is 107%; in the assay with DU-145 prostate, 87%; in the assay with K-562 leukemia it was 6.48% (active); in the assay with MALME-3M melanoma it was 71.6%; in the assay on MDA-MB-231 breast it was 67.7%; in the assay on RXF 393 renal, 82.1%. In addition, the growth in the assay on SF-268 CNS is 66.1%; in the assay on SF-295 CNS, 79.8%; with SF-539 CNS it was 39.5%; with UACC-257 melanoma it was 101%; in the assay on M14 melanoma it was -64.4% (active); in the assay on HCT-15 colon, 14.5%.

Consider `CCN1CCN(S(=O)(=O)c2oc(-c3ccc(Cl)cc3)nc2C#N)CC1`, for which the growth was 106% with NCI-H226 lung; 96.5% with NCI-H322M lung; 108% in the assay on HOP-62 NSCLC; 105% in the assay on NCI-H460 lung; 36.7% in the assay on HOP-92 NSCLC; 95.6% in the assay with A549/ATCC NSCLC. Besides, the growth was -49.7% (active) in the assay with 786-0 renal; 65.5% with COLO 205 colon; 81.7% with DU-145 prostate; -53.6% (active) in the assay on MALME-3M melanoma; 26.7% in the assay with MDA-MB-231 breast; -60.2% (active) in the assay on RXF 393 renal. For the same compound, the growth is 112% with SF-268 CNS; 108% with SF-295 CNS; 53.1% with SF-539 CNS; 89.9% with UACC-257 melanoma; -50.6% (active) in the assay on M14 melanoma; -35.5% (active) with HCT-15 colon.

Turning to `CC1=C(C)C(=O)C(Nc2cccc(C(F)(F)F)c2)=C(Cl)C1=O`, the growth is 90.9% in the assay with NCI-H226 lung; 91% in the assay on HOP-62 NSCLC; 94.9% in the assay on NCI-H460 lung; 48.9% in the assay on HOP-92 NSCLC; 17.7% in the assay on NCI-H522 lung; 96.8% with A549/ATCC NSCLC. Further, the growth is 102% in the assay on 786-0 renal; 102% in the assay with COLO 205 colon; 99.7% in the assay on DU-145 prostate; 3.78% (active) with K-562 leukemia; 94.4% with MALME-3M melanoma; 19% in the assay on MDA-MB-231 breast. For the same compound, the growth was 97.8% in the assay with RXF 393 renal; 94.3% with SF-268 CNS; 96.2% with SF-295 CNS; 93.4% with SF-539 CNS; 78.5% in the assay on UACC-257 melanoma; 85.2% in the assay on M14 melanoma. Also, in the assay on HCT-15 colon, the growth is 65.7%.
